About 83,000 compounds went through this panel and 20% of them were active in at least one assay; those are over-represented in the sample as a whole.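 Method: cells in 96-well plates; compound added at one concentration; 48 h incubation; percent growth measured; values under 10 scored active.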 Active and inactive are the calls of the source.

The subject of one test is SW-620 colon. Description: NCI-60 one-dose screen, 48 h (100 = growth as untreated, 0 = no growth, -100 = all killed). Conditions: 10 µM unless noted.
In the case of `Cc1cc2nc3c4ccccc4n(CCNCCN(C)C)c3nc2cc1C`, the growth is -19.6% (active). With `Cc1ccccc1[C@H]1C(C(=O)c2ccc(Cl)cc2)C2(N[C@@H]1c1ccccc1)C(=O)Nc1ccc(Br)cc12` (stereo partly drawn), the growth was 13.3% (inactive).

On to `CC(C)c1sc(NC(=O)c2cc(NC(=O)c3cc(NC(=O)c4cscn4)cn3C)cn2C)nc1C(=O)NCCCN(C)C`, for which the growth was 20.5% (inactive). `CC(=O)OC[C@@]1(C)C2CC[C@]3(C)C(CC=C4C5CC(C)(C)CC[C@]5(C(=O)Nc5ccc(C)cc5)CC[C@]43C)[C@@]2(C)C[C@@H](OC(C)=O)[C@@H]1OC(C)=O` (stereo partly drawn): the growth is 40.5% (inactive). Same read-out and setting: in the case of `O=C1CC(Sc2n[nH]c(-c3ccncc3)n2)C(=O)N1c1ccc(Br)cc1` (stereo not drawn) it was 101% (inactive); in that of `COc1cc2c3c(n(CCCN4CCC[C@@H]4CO)c(=O)c2cc1OC)-c1cc2c(cc1C3=O)OCO2`, -77.8% (active); in that of `C=C1CCC2C3(C)COC(c4ccc(F)cc4)OC3CCC2(C)C1C/C=C1/C(=O)OCC1O` (stereo not drawn), -69.8% (active). Still for that read-out and setting: the same measure for `Cc1sc(C(NC(=O)OCCn2c([N+](=O)[O-])cnc2C)C(F)(F)Cl)nc1-c1ccc(OC(F)(F)F)cc1` (stereo not drawn): -67.1% (active); for `CC1[C@H]2[C@H](C[C@H]3[C@@H]4CC=C5c6sc(Nc7ccccc7F)nc6CC[C@]5(C)[C@H]4CC[C@@]32C)O[C@]12CC[C@@H](C)CO2` (stereo partly drawn): -75.4% (active). Still for that read-out and setting: the same measure for `O=C(c1ccccc1)c1ccc2nc(-c3cccc(Cl)c3)[nH]c2c1`: 108% (inactive); for `OCNc1ccc(-n2cnc3cc(-c4ccc(O)cc4)ccc32)cc1C(F)(F)F`: 27.1% (inactive). For the compound `CCOC(=O)C(N=Nc1ccc(S(=O)(=O)N=C(N)N)cc1)C(C)=O` (stereo not drawn), the growth is 102% (inactive).

For the compound `CCOC(=O)/C=C/c1cccc2c1C(=O)NC(C)(c1cc3cc(Cl)ccc3oc1=O)N2` (stereo not drawn), the growth is 40.9% (inactive).

With `C#CCOc1cc(N(CC)CC)ccc1C(C(=O)NC(C)(C)C)N(C(=O)C1CCc2cc(F)ccc2O1)c1ccc(Br)cc1` (stereo not drawn), the growth was 77.9% (inactive). Turning to `CCCCCCCCc1ccc(C(=O)Nc2ccc(C)cc2C(=O)O)cc1C`, the growth was 97.2% (inactive). The same measure, in the same setting: the same measure for `C#CCOc1cc(N(CC)CC)ccc1C(C(=O)NC(C)(C)C)N(C(=O)C1CCc2cc(F)ccc2O1)c1ccc(F)c(Cl)c1` (stereo not drawn): 74.3% (inactive). On the same count and under the same terms, in the case of `CCOC(=O)C1=C(N)N(c2ccccc2)C2=C(C(=O)CC(C)(C)C2)C1c1ccc([N+](=O)[O-])cc1` (stereo not drawn) it was 96.9% (inactive). On the same count and under the same terms, the same measure for `C=C1CC[C@@H]2[C@]3(C)COC(c4ccccc4)O[C@@H]3CC[C@@]2(C)[C@@H]1C/C=C1/C(=O)OCC1OC(C)=O` (stereo partly drawn): -49.1% (active); for `C#C[C@]1(O)CC[C@H]2[C@@H]3CC=C4c5sc(-c6ccc([N+](=O)[O-])cc6)nc5CC[C@]4(C)[C@H]3CC[C@@]21C`: -12.5% (active); for `CN1CCN(/C(=N\c2sc(-c3ccccc3)nc2-c2ccccc2)c2ccccc2)CC1`: 79.5% (inactive). In the case of `N=C1N=C(SCc2nc3ccccc3[nH]2)NC(=O)/C1=C/c1ccc(Cl)cc1`, the growth was 98.5% (inactive). On the same count and under the same terms, the same measure for `C/C(=N\N=C1/C(=O)Nc2ccc(Cl)cc21)c1ccc2c(c1)Nc1ccccc1S2`: -27.8% (active); for `Cc1cccc(NC(=O)CN2CCN(c3ncnc4c3cnn4-c3ccccc3)CC2)c1`: 92% (inactive); for `CN(C)CCOc1ccc(C(=O)C2[C@H](c3ccc(Cl)cc3)[C@@H](c3ccccc3)NC23C(=O)Nc2ccccc23)cc1` (stereo partly drawn): -57.7% (active). The same measure, in the same setting: in the case of `COc1ccc2[nH]cc(-c3nnc(N)nc3-c3cn(C)c4ncc(Br)cc34)c2c1` it was 87.9% (inactive).

For the next test, the system named is MCF7 breast. The test is described as above. The conditions noted are these: 10 µM unless noted.
For the compound `COc1c(F)ccc(C(=O)Nc2ccc3nc(NC(=O)C4CCCN(S(=O)(=O)C5CC5)C4)sc3c2)c1F` (stereo not drawn), the growth is 15.2% (inactive). On the same count and under the same terms, the same measure for `CCOC(=O)C1=C(N)N(c2ccccc2)C2=C(C(=O)CC(C)(C)C2)C1c1ccc(N2CCOCC2)cc1` (stereo not drawn): 90.7% (inactive); for `OCC1(CCCc2ccccc2)CCCN(c2nccc3ccccc23)C1` (stereo not drawn): 12.3% (inactive).

In the case of `COc1ccc(/C=N/NC(=O)Cn2nc(Cc3ccc(OC)cc3)c3onc(C)c3c2=O)cc1`, the growth is 45% (inactive). On the same count and under the same terms, in the case of `O=[N+]([O-])c1ccc(/C=C/c2nc3ccccc3n3c(=S)[nH]nc23)cc1` it was 51.2% (inactive); in that of `COC(=O)/C=C/c1cccc2c1C(=O)NC(C)(c1cc3ccccc3oc1=O)N2` (stereo not drawn), 82.2% (inactive). Same read-out and setting: in the case of `CCN(CC)c1ccc(/C=N/Nc2nc(-c3ccc(Br)cc3)cs2)c(O)c1` it was 18.7% (inactive). The same measure, in the same setting: in the case of `O=C(c1ccccc1)C(c1c[nH]c2ccccc12)c1c[nH]c2ccccc12` it was 16.4% (inactive).

For the compound `CC1(C)CC[C@]2(C(=O)Nc3ccc(Br)cc3)CC[C@]3(C)C(=CCC4[C@@]5(C)C[C@@H](O)[C@H](O)[C@@](C)(CO)C5CC[C@]43C)C2C1` (stereo partly drawn), the growth is 1.85% (active). Turning to `CC(/C=C1\SC(=S)N(CCCC(=O)NC(CC(C)C)C(=O)O)C1=O)=C\c1ccccc1` (stereo not drawn), the growth was 82.1% (inactive). The same measure, in the same setting: in the case of `Cn1cc(-c2cc(N)n3nc(-c4cn(C)c5ccccc45)cc3n2)c2cc(Br)ccc21` it was -74.1% (active). Still for that read-out and setting: the same measure for `Cc1ccc(NCC(=O)Cn2cc(COc3ccc(C=Nc4cnc5ccccc5c4)cc3)nn2)cc1`: 102% (inactive); for `Cc1ccc([C@H]2C(C(=O)c3ccc(Cl)cc3)C3(N[C@@H]2c2ccccc2)C(=O)Nc2ccc(Cl)cc23)cc1` (stereo partly drawn): 16.7% (inactive).

For `Cc1cc2nc3c4ccccc4n(CCNCCN(C)C)c3nc2cc1C`, the growth was -28.8% (active). Same read-out and setting: in the case of `Cc1ccccc1[C@H]1C(C(=O)c2ccc(Cl)cc2)C2(N[C@@H]1c1ccccc1)C(=O)Nc1ccc(Br)cc12` (stereo partly drawn) it was -6.57% (active); in that of `CC(C)c1sc(NC(=O)c2cc(NC(=O)c3cc(NC(=O)c4cscn4)cn3C)cn2C)nc1C(=O)NCCCN(C)C`, 24.5% (inactive); in that of `CC(=O)OC[C@@]1(C)C2CC[C@]3(C)C(CC=C4C5CC(C)(C)CC[C@]5(C(=O)Nc5ccc(C)cc5)CC[C@]43C)[C@@]2(C)C[C@@H](OC(C)=O)[C@@H]1OC(C)=O` (stereo partly drawn), 25.6% (inactive). Still for that read-out and setting: in the case of `O=C1CC(Sc2n[nH]c(-c3ccncc3)n2)C(=O)N1c1ccc(Br)cc1` (stereo not drawn) it was 99.8% (inactive). Still for that read-out and setting: in the case of `COc1cc2c3c(n(CCCN4CCC[C@@H]4CO)c(=O)c2cc1OC)-c1cc2c(cc1C3=O)OCO2` it was -84.9% (active).

On to `C=C1CCC2C3(C)COC(c4ccc(F)cc4)OC3CCC2(C)C1C/C=C1/C(=O)OCC1O` (stereo not drawn), for which the growth is -30.7% (active). Same read-out and setting: in the case of `Cc1sc(C(NC(=O)OCCn2c([N+](=O)[O-])cnc2C)C(F)(F)Cl)nc1-c1ccc(OC(F)(F)F)cc1` (stereo not drawn) it was -85.1% (active); in that of `CC1[C@H]2[C@H](C[C@H]3[C@@H]4CC=C5c6sc(Nc7ccccc7F)nc6CC[C@]5(C)[C@H]4CC[C@@]32C)O[C@]12CC[C@@H](C)CO2` (stereo partly drawn), -66.8% (active). On to `O=C(c1ccccc1)c1ccc2nc(-c3cccc(Cl)c3)[nH]c2c1`, for which the growth was 105% (inactive). The same measure, in the same setting: the same measure for `OCNc1ccc(-n2cnc3cc(-c4ccc(O)cc4)ccc32)cc1C(F)(F)F`: 10.1% (inactive); for `CCOC(=O)C(N=Nc1ccc(S(=O)(=O)N=C(N)N)cc1)C(C)=O` (stereo not drawn): 97.9% (inactive); for `CCOC(=O)/C=C/c1cccc2c1C(=O)NC(C)(c1cc3cc(Cl)ccc3oc1=O)N2` (stereo not drawn): 26.5% (inactive). On the same count and under the same terms, in the case of `C#CCOc1cc(N(CC)CC)ccc1C(C(=O)NC(C)(C)C)N(C(=O)C1CCc2cc(F)ccc2O1)c1ccc(Br)cc1` (stereo not drawn) it was 52.8% (inactive). Still for that read-out and setting: the same measure for `CCCCCCCCc1ccc(C(=O)Nc2ccc(C)cc2C(=O)O)cc1C`: 93.8% (inactive). `C#CCOc1cc(N(CC)CC)ccc1C(C(=O)NC(C)(C)C)N(C(=O)C1CCc2cc(F)ccc2O1)c1ccc(F)c(Cl)c1` (stereo not drawn): the growth was 30.5% (inactive). Same read-out and setting: the same measure for `CCOC(=O)C1=C(N)N(c2ccccc2)C2=C(C(=O)CC(C)(C)C2)C1c1ccc([N+](=O)[O-])cc1` (stereo not drawn): 83.8% (inactive); for `C=C1CC[C@@H]2[C@]3(C)COC(c4ccccc4)O[C@@H]3CC[C@@]2(C)[C@@H]1C/C=C1/C(=O)OCC1OC(C)=O` (stereo partly drawn): -56.7% (active); for `C#C[C@]1(O)CC[C@H]2[C@@H]3CC=C4c5sc(-c6ccc([N+](=O)[O-])cc6)nc5CC[C@]4(C)[C@H]3CC[C@@]21C`: 0.614% (active).

For the compound `CN1CCN(/C(=N\c2sc(-c3ccccc3)nc2-c2ccccc2)c2ccccc2)CC1`, the growth was 75.1% (inactive). On the same count and under the same terms, in the case of `N=C1N=C(SCc2nc3ccccc3[nH]2)NC(=O)/C1=C/c1ccc(Cl)cc1` it was 96.9% (inactive). Still for that read-out and setting: the same measure for `C/C(=N\N=C1/C(=O)Nc2ccc(Cl)cc21)c1ccc2c(c1)Nc1ccccc1S2`: -9.38% (active); for `Cc1cccc(NC(=O)CN2CCN(c3ncnc4c3cnn4-c3ccccc3)CC2)c1`: 74.8% (inactive); for `CN(C)CCOc1ccc(C(=O)C2[C@H](c3ccc(Cl)cc3)[C@@H](c3ccccc3)NC23C(=O)Nc2ccccc23)cc1` (stereo partly drawn): -20.8% (active). Same read-out and setting: the same measure for `COc1ccc2[nH]cc(-c3nnc(N)nc3-c3cn(C)c4ncc(Br)cc34)c2c1`: 68.7% (inactive).

The values above are taken from PubChem BioAssay (NCI).
